According to the supplement of paper PMC6555819:

The sequences below were run on VDR:RXRa (NR concentration 270 nM, RXRa partner concentration 90 nM) (assay: PBM binding z-score (relative to random genomic background probes); higher = stronger binding; sequences stand for … in GC…GCGATTGACAGCGTAGAATGAAGG).
Method: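 Protein-binding microarray (Agilent 4x180K custom design, double-stranded 60-nt probes: 5' GC cap, 34-nt variable region, 24-nt constant primer region; full probe sequence given). Purified or IVT nuclear receptor:RXRα heterodimers (3:1 NR:RXRα, mostly 270:90 nM) or homodimers were incubated for 1 h in PBS with 2% milk and no ligand, then detected with Alexa488 antibodies. Fluorescence from o1-orientation probes (~5 replicates averaged) was converted to z-scores against 500 random hg19 background probes. Variable regions are seed direct-repeat (DR0–DR5) sites, all their single-nucleotide variants and half-site ablations.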
With TCTGCTAGGTGAACGATGGTCAGCTAATCTGCTA the PBM binding z-score was -0.621. In the case of CCGACTGGGGCAAGGTTACCGTAACGCACAGCCA, the PBM binding z-score is reported as -0.0549. CAAACTAGGTCAAGAGGTCAAATTCCGCTTCCCG was tested, and the PBM binding z-score was 6.17. CCTCGGAGGAAAGAAGGTCAGAGCTGTCCGCTTT gave a PBM binding z-score of 1.09. Sequence AATACAGGGTCATCGTAGGCCAGGGTACGCACAG has a PBM binding z-score of 5.25. Work on TCTATTAGTTGACGGGCAACCGACGAGTCCGTTT yielded a PBM binding z-score of 0.671. Work on ATCGAAAGGTCCAGGTGAGTATAGAGAAAGGGAA yielded a PBM binding z-score of 0.18. Sequence CAACCTAGGTCAAAGGTCAAAGTCGAGCCAACCA has a PBM binding z-score of 7.01. Sequence CCTACTGGGCCGCGAAAGGTCATTGATTCAGTGA has a PBM binding z-score of 3.74. Work on CCTCGGAGGACAACAGGAGGTGAGAGCTGCCAGA yielded a PBM binding z-score of -0.342. GCGGCTGGGGCATCAGCAGGTTACCATAACTTAA was tested, and the PBM binding z-score was -0.259. CCTACTGGGCCACGAAAGGTCATAGATTCAGTGA showed a PBM binding z-score of 3.89. With CGTCCAAGGTCAAGGTCAGAGAAAGAGACTCGAA the PBM binding z-score was 4.57. In the case of TCAGCTAGGTCAACGATGGTCAGCTAATCTGCTA, the PBM binding z-score is reported as 1.53. Sequence TAGCGTAGGTCATGGGCCAGTATACCACGCGAAC has a PBM binding z-score of 2.24. Sequence TCTATTAGATGATTAGGGCAACCGAAACAGCGGA has a PBM binding z-score of 0.44. TTATCAAGGTGAAGGTCGTTGATCCCTCTGTAGA showed a PBM binding z-score of 1.55. In the case of ATCGAAAGTTCGAAGGTGAGTATACCCACCCGAA, the PBM binding z-score is reported as 1.29. In the case of GCGACTGGGGCAGCAGCAGGTTACCATAACTTAA, the PBM binding z-score is reported as -0.465. TCTTGTAGATGAACAGGAGGTTAAGAAAGATCGA showed a PBM binding z-score of 0.644. With TCTATTAGTTGATTAGGGCAAGCGAAACAGCGGA the PBM binding z-score was 0.402. AGTCAATGTTCATCTAGGTAACGTAAGATATGCT was tested, and the PBM binding z-score was -0.275. ACTAGCAGGCGAAGGGTCACTCAAGATTAGTCCG gave a PBM binding z-score of 2.23. In the case of GCTTGTAGATCAAAGTTAAGAAAGACTAAGCTAA, the PBM binding z-score is reported as -0.483. CCGAGTAGGTCATGGGGCATTCAGGCAACGGTGA gave a PBM binding z-score of 2.27. With GCGACTGGGGCAATGCAGGTTACCATAAGGTTGG the PBM binding z-score was -0.0726. For TCTCTGAGGACACGAAAGGTCAGAGCTCGACATC, the PBM binding z-score was 3.54. CGTCCAAGGTCAAAGGTCAGTTAAGAGATGACGG was tested, and the PBM binding z-score was 6.49. Sequence CAAACTAGGTCACAGAGGTCAATGTCCGTGCGTA has a PBM binding z-score of 7.62. Work on CCTAGTTGGTCAGAAGGTCACACACCGGATATGA yielded a PBM binding z-score of 3.5. Work on GCTTACGGGTCAAAGGTTATTGCATGAATAGAAT yielded a PBM binding z-score of 5.54. For AGAATTAGGTTACCAAAGATCAGGGAAACGCTTG, the PBM binding z-score was 0.204. With TGAATGAGGTTAAAGCTCAGGGAACGTGGCGTCG the PBM binding z-score was 1.14. ATATGTAGGTTACGGGTCATTCAGGTTGGTTCGC showed a PBM binding z-score of 4.76. For AGAACGAGGGCACGCTGAGTTGATAGCAGAGTAG, the PBM binding z-score was 2.2. Sequence CGAACTAGGTCATTGACGGGACAGTGAATAGTAA has a PBM binding z-score of 1.86. CGTCATAGTTCAAGGTAACGTAACAGAAAGCAGC was tested, and the PBM binding z-score was 1.3. ACAGACAGGTGAATGAAGGTAACTCAGCTGGACG was tested, and the PBM binding z-score was -0.131. Sequence AGAATGAGGTTGTACGTAGATCAGGGAAGAAAGT has a PBM binding z-score of 0.177. Work on CCTACTGGGCCATCAGGCCATTGATATCAACGTT yielded a PBM binding z-score of -0.292.
